Assay outcomes as filed in PubChem BioAssay.
Hits are enriched below; roughly 3.8% of the tested compounds scored in any of these assays.
aDG glyco act: increases alpha dystroglycan glycosylation. Pro5-aDG cells, alpha-DG glycosylation AlphaScreen (IIH6); 0% Pro5, 100% B10-LARGE cell signal. 360,000 tested, 0.22% active. activation, % at 10 µM. AID 624168;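 active = activation of at least 8% versus controls, or a plate z-score of at least 8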;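 also: Pro5 are CHO cells carrying HIG-tagged alpha-DG that lacks glycosylation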
Cardio protect: modulators protecting cardiomyocytes from myocardial damage | protection from H2O2 cell death, % at 20 µM | H9c2 cardiomyocytes, H2O2 injury protection, ATPLite, 2 h | 360,000 tested, 0.63% active;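 active = compounds giving at least 50% protection of heart cells from peroxide-induced death in the single-dose screen, raw or plate-pattern-corrected value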
MPTP inh: inhibitors of mitochondrial permeability transition pore; 360,000 tested, 1.4% active; AID 602449; isolated mouse mitochondria, Ca2+ swelling absorbance, 30 min; inhibition, % at 10 µM;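 active = inhibition of 50% or more, scaled per plate between neutral and stimulator controls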
SUMO Mot1 rescue: blocks SUMOylation pathway, rescuing yeast Mot1-301 growth; S. cerevisiae Mot1-301 growth rescue, ATP luminescence, 38.5C; percent above DMSO median, 100 means doubled; growth rescue, % at 18.8 µM; AID 2716; 320,000 tested, 1% active;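 active = every valid replicate shows activation above 250% relative to neutral control wells; inactive = the rest, any valid replicate at or below 250%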
CR mimetic SO: caloric restriction mimetics inhibiting age-related superoxide in yeast; AID 2690; 330,000 tested, 0.18% active; superoxide response (% of plate mean), % at 10 µM; S. cerevisiae aged cells, superoxide DHE fluorescence; active compounds read low;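 active = superoxide response under a set limit, about three screen SD below normal, cut at about 65% in these data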;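 also: yeast aged for seven days with compound at 30 °C before DHE staining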
FAS TE block: blocks the thioesterase domain of human fatty acid synthase; inhibition, % at 15 µM; 360,000 tested, 0.67% active; recombinant FAS-TE, OMFH fluorogenic substrate, fluorescence endpoint; P49327;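 active = compounds whose normalised, plate-corrected inhibition of enzyme fluorescence in the single-dose primary screen is 50% or more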
Superoxide pick: yeast aging superoxide inhibition, cherry pick confirmation; shares compounds with CR mimetic SO; superoxide response (% of plate), % at 10 µM; AID 434994; 850 tested, 1% active; S. cerevisiae aging, superoxide DHE fluorescence; active compounds read low;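 active = superoxide signal below 65% of the plate average of sample wells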;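 also: cells aged with compound for 7 days at 30 degrees C before staining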
DHE fluor count: DHE fluorescence interference, counter-screen artifact; shares compounds with CR mimetic SO; S. cerevisiae BY4741, flow cytometry; active compounds read low; fluorescence response, % at 10 µM; 850 tested, under 10 active; AID 435000;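 active = fluorescence response below 15%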;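 also: lower means stronger quenching of DHE signal or ROS scavenging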
Hits are given with their value; - = inactive; . = no result shown.

SMILES	aDG glyco act	Cardio protect	MPTP inh	SUMO Mot1 rescue	CR mimetic SO	FAS TE block	Superoxide pick	DHE fluor count
CCCNS(=O)(=O)c1ccc(NC(=O)c2cccnc2)cc1	-	-	-	-	58	-	-	-
CN(c1ccc(C(=O)O)cc1)S(=O)(=O)c1ccccc1	-	-	-	.	-	-	-	-
N#Cc1c(NCc2ccccc2)ccnc1NCc1cccnc1	-	-	-	-	-	-	.	.
CN(C)C(CNC(=O)c1cc(S(=O)(=O)N(C)c2ccc(F)cc2)ccc1Cl)c1cccs1 (configuration not stated)	-	-	-	.	.	-	.	.
Nc1ccccc1N1CCN(C(=O)c2ccccc2)CC1	-	-	-	-	-	-	-	-
CC(C)(C)CC(=O)Nc1nnc(C(F)(F)F)s1	-	-	-	-	-	-	.	.
Cc1cc([N+](=O)[O-])nn1Cc1ccc(C(=O)N/N=C/c2ccc(O)cc2O)cc1	-	-	-	-	65	-	-	-
CC(NC(=S)Nc1ccccc1C(F)(F)F)C1CC2CCC1C2 (configuration not stated)	-	-	-	-	-	-	.	.
CN(C(=O)CSc1nc(O)cc(=O)n1-c1ccccc1F)c1ccccc1	-	-	-	-	50	-	-	-
O=c1cc2c(nn1Cc1ccc(F)cc1)-c1ccccc1CC2	-	-	-	-	59	-	-	-
COc1ccc(C(=O)Nc2ccccn2)cc1S(=O)(=O)N1CCOCC1	-	-	-	-	-	-	.	.
Cc1ccc(C(=O)O)cc1S(=O)(=O)N1CCCC1	-	-	-	-	-	-	-	-
c1ccc2nc3ccccc3nc2c1	-	-	-	-	64	-	-	-
CCN(CC)C(=O)CSC1=Nc2ccccc2C2=NC(Cc3c[nH]c4ccccc34)C(=O)N12 (configuration not stated)	-	-	-	-	65	-	-	-
Fc1cccc(CN2CCN(c3nc4nonc4nc3NC3CC3)CC2)c1	-	-	-	-	-	-	.	.
Nc1ncnc2c1ncn2[C@@H]1O[C@H](C(=O)Nc2ccc(C(=O)N3CCCCC3)cc2)[C@@H](O)[C@H]1O	-	-	-	.	.	-	.	.
COCCNC(=O)C1(C)CCN(C(=O)c2ccc(OC)c(F)c2)C1 (configuration not stated)	-	-	-	.	.	-	.	.
CN1CCN(CC2(O)CCN(S(=O)(=O)c3ccc(Cl)cc3)CC2)CC1	-	-	-	-	-	-	.	.
COc1ccc(C(=O)N(C)CC(=O)Nc2cccc(F)c2)cc1S(=O)(=O)NC1CCCC1	-	-	-	-	-	-	.	.
COC/C=C/C1=CC2=CC(=O)C(C)(OC(=O)c3cnc4ccccc4n3)C(=O)C2=CN1CCCOC(C)C (configuration not stated)	-	-	-	-	-	-	.	.
COC1=CC(=O)C(OC)=C(OC)C1=O	-	-	-	.	.	-	.	.
Fc1ccc(Cn2nnc3ccccc32)cc1	-	-	-	-	64	-	-	-
COc1ccc(CCNc2nc(=S)[nH]c3cc(OC)c(OC)cc23)cc1OC	-	-	-	-	63	-	-	-
Cc1ccc(S(=O)(=O)NNC(=O)CCC(=O)Nc2ccccc2Cl)cc1	-	-	-	-	-	-	.	.
COc1ccc(/C=C2\SC(N3CCCCC3)=NC2=O)cc1	-	-	-	-	55	-	-	-
SMILES	aDG glyco act	Cardio protect	MPTP inh	SUMO Mot1 rescue	CR mimetic SO	FAS TE block	Superoxide pick	DHE fluor count
O=C(NC(=S)NNC(=O)c1cnccn1)c1ccc(Cl)cc1	-	-	-	-	53	-	-	-
COC(=O)C1=C(C)NC2=C(C(=O)c3ccccc32)C1c1cccc(OC)c1 (configuration not stated)	-	-	-	-	-	-	.	.
COc1ccc(/C=C2/C(=O)N(Cc3ccccc3)N=C2C)cc1	-	-	-	-	-	-	.	.
O=C(CS(=O)(=O)Cc1ccccc1)c1ccccc1	-	-	-	.	.	-	.	.
CCCCN(C(=O)CSCC(=O)Nc1cccc(C)c1)c1c(N)n(Cc2ccccc2)c(=O)[nH]c1=O	-	-	-	-	-	-	.	.
Cc1ncc([N+](=O)[O-])n1CC(=O)Nc1ccc(F)c(F)c1	-	-	-	-	53	-	-	-
CS(=O)(=O)Nc1ccccc1C(=O)N1CCN(c2ccccc2)CC1	.	.	.	-	-	.	-	-
CN(CC(=O)Nc1ccncc1)S(=O)(=O)c1ccc(Br)cc1	-	-	-	-	-	-	.	.
CC(=O)Nc1ccc(S(=O)(=O)N(C)c2ccccc2)cc1	-	-	-	-	-	-	-	-
COc1cccc(CNS(=O)(=O)c2ccccc2Br)c1OC	-	-	-	.	.	-	.	.
Cc1ccc(N2CCN(C(=O)c3cccc([N+](=O)[O-])c3)CC2)cc1Cl	-	-	-	-	-	-	-	-
c1ccc(-c2cccc(-c3ccccn3)n2)nc1	-	65	-	-	63	-	-	-
O=C(NC(=S)NNC(=O)c1ccccc1O)c1ccco1	-	-	-	-	57	-	-	-
CCCCc1cc(=O)oc2cc(OCC(=O)N3CCC(C(=O)O)(c4ccccc4)CC3)ccc12	-	-	-	-	64	-	-	-
N#Cc1c(F)cccc1NCc1cccnc1	-	-	-	-	56	-	-	-
COc1ccc(S(=O)(=O)N(CC(=O)NCc2ccncc2)c2ccc(C)cc2)cc1OC	-	-	-	-	-	-	.	.
COc1ccc(-c2ccc(=O)n(Cc3cccc(Cl)c3)n2)cc1	-	-	-	-	55	-	-	-
O=c1cc(O)c2c(=O)n(-c3ccccc3)c3ccccc3c2o1	-	-	-	-	-	-	-	-
COc1ccc(CNC(=O)CNC(=O)c2ccc(C(C)(C)C)cc2)cc1OC	-	-	-	-	62	-	-	-
C=CCSc1nnc(-c2ccc([N+](=O)[O-])cc2)o1	-	-	-	-	64	-	-	-
C=CCN1C(=O)/C(=C\C=C2\N(C)c3ccccc3C2(C)C)SC1=S	-	-	-	-	57	-	-	-
CC1(C)CC(NCc2cccc([N+](=O)[O-])c2)CC(C)(C)N1	-	-	-	-	62	-	-	-
Cc1ccc(-n2c(C)cc(C)c(C#N)c2=O)cc1C	-	-	-	.	62	-	-	-
CCc1cc(C(=O)NC2CCCc3c2cnn3-c2ccc(F)cc2F)no1 (configuration not stated)	-	-	-	.	.	-	.	.
Cc1ccc(C(=O)N2CCN(c3ccccc3Cl)CC2)cc1[N+](=O)[O-]	-	-	-	-	-	-	-	-
CSc1ccccc1C(=O)N1CCN(c2ccc(F)cc2)CC1	-	-	-	-	-	-	-	-
CCS(=O)(=O)c1ncc(Cl)c(C(=O)Nc2ccc(S(=O)(=O)N(C)c3ccccc3)cc2)n1	-	-	-	-	-	-	.	.
O=C(NCc1nnc(SCC(=O)N2CCN(c3ccccc3)CC2)o1)c1c(F)cccc1F	-	-	-	-	-	-	.	.
